Hits are enriched below; roughly 2.2% of the tested compounds scored in any of these assays.
TLR4-MyD88 BLA: blocks binding of human TLR4 to MyD88 | O00206+Q99836 | HeLa CL3-4 TLR4/MyD88 BLA complementation, FRET ratio | inhibition, % at 8.4 µM | actives 0.18% (n = 200,000) | AID 861; in the data active means inhibition above about 25%;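 further: 0% = vehicle and 100% = reference inhibitor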
Target sequence (O00206 whole entry, looked up): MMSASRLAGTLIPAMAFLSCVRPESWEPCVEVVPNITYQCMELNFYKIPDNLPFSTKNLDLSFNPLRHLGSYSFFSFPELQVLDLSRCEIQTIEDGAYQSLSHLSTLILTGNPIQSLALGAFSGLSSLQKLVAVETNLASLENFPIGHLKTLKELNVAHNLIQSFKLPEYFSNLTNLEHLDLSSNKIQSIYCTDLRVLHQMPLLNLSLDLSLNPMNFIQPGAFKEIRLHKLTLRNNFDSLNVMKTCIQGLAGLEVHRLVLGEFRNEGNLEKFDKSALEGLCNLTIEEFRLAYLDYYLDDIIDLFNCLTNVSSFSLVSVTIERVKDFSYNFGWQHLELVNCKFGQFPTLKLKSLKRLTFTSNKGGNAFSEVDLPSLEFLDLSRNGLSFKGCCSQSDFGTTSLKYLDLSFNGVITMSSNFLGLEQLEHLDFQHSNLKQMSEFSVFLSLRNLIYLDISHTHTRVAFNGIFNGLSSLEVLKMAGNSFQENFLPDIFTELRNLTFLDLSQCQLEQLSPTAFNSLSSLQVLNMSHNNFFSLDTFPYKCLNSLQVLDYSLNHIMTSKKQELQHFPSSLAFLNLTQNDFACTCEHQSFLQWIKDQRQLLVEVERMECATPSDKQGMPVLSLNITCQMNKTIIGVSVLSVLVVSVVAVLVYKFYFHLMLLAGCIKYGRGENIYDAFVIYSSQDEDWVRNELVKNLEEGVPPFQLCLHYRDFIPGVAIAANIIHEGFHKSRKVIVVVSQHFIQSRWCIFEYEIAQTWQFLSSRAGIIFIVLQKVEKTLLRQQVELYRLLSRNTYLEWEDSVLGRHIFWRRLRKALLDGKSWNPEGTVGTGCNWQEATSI
Target sequence (Q99836 whole entry, looked up): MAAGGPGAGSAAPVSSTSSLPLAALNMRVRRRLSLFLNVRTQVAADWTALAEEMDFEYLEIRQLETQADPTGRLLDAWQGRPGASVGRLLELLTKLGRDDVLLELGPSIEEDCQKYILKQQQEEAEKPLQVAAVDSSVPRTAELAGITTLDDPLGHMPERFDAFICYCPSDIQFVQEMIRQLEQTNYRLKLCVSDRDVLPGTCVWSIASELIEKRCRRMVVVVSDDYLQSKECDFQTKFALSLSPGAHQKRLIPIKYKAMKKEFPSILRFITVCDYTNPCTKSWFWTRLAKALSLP
TLR9-MyD88 block: inhibitors of human TLR9-MyD88 binding; Q9NR96+Q99836; CHO BLA complementation TLR9-MyD88, CCF4 FRET ratio; inhibition, % at 4.98 µM; actives 0.21% (n = 340,000); AID 504734;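 active means inhibition above the mean over all tested compounds plus 3 SD, cut at about 21% in these data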;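 further: 0% = DMSO only wells and 100% = clavulanate BLA inhibitor control wells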
GRK2 aptamer HTS: inhibitors of human GRK2 displacing RNA aptamer; bead flow cytometry, FAM-aptamer displacement from GRK2; inhibition of aptamer binding, % at 10 µM; actives 0.59% (n = 330,000); AID 488847;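 active means inhibition of aptamer binding above 40%, roughly 3 SD of noise, on plates passing a quality check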;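 further: median bead fluorescence of bound FAM aptamer so fluorescent compounds give negative values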
TMEM16A act: activates or potentiates the mouse TMEM16A chloride channel. Q8BHY3. HEK293 TMEM16A/YFP-H148Q/I152L, iodide quench fluorescence; hits give low values. B-score at 10 µM. actives 0.3% (n = 340,000);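 active means fluorescence-ratio B-score plate-corrected deviation score at least 3 library SD below zero, with starting fluorescence score within 5 deviations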;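 further: channel opened by trigger with iodide after compound preincubation; score built on the fluorescence ratio of max minus min over baseline; more negative score means more quench and so TMEM16A activation or potentiation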
ANO1 block: mouse TMEM16A channel inhibition, primary screen; Q8BHY3; HEK293 TMEM16A/YFP iodide influx fluorescence, ionomycin; normalized B-score (activity score, 25-100; higher = stronger inhibition) at 10 µM; actives 1.2% (n = 310,000); AID 588511;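 active means ratio plate-corrected score three or more library SD toward inhibition, starting fluorescence score within five deviations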;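 further: score derived from kinetic fluorescence span divided by baseline fluorescence per well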
NOD2 RIPK2 PPI: blocks binding of human NOD2 to RIPK2; actives 0.38% (n = 360,000); inhibition, % at 4.98 µM; CHO BLA complementation NOD2-RIPK2, CCF4 ratio; O43353; in the data active means inhibition above about 21%;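 further: 0% = vehicle only and 100% = reference blocker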
GRK2 inh confirm: human GRK2 inhibition confirmation, cherry pick 1. shares compounds with GRK2 aptamer HTS. bead-bound GRK2, FAM-aptamer displacement, flow cytometry. aptamer displacement, % at 10 µM. actives 4% (n = 2,000). AID 504451;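 active means aptamer displacement above 40%, near three times the noise of non-fluorescent compounds, on plates passing quality checks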;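 further: negative values mostly reflect intrinsic compound fluorescence rather than true enhancement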
Aptamer quench: quenches fluorescent RNA aptamer, GRK2 hit artifact; shares compounds with GRK2 aptamer HTS; Fluorescent RNA aptamer beads, quenching, flow cytometry; hits give high values; fluorescence change (kMESF span), kMESF (test concentration not listed); 110 tested, under 10 active;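 active means compounds whose bead fluorescence drops by more than 37 kMESF across the dose range, marking them as dye quenchers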
FAM quench CP1: aptamer fluorescence quenching in GRK2 counter-screen; fluorescence response (% of DMSO), % at 10 µM; Carboxyfluorescein RNA aptamer on beads, flow cytometry quenching; hits give low values; shares compounds with GRK2 aptamer HTS; 2,000 tested, under 10 active;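 active means compounds that quench the bead-bound fluorescent RNA probe, cutting fluorescence to under half of the solvent control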;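 further: counterscreen run without GRK2 so only probe quenching by compound is measured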
GRK2 confirm 2: human GRK2 inhibition confirmation, cherry pick 2. inhibition of aptamer binding, % at 10 µM. shares compounds with GRK2 aptamer HTS. bead-bound GRK2, FAM-aptamer displacement, flow cytometry. 360 tested, under 10 active;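 active means inhibition of aptamer binding above 40%, about triple the noise seen with nonglowing compounds, on plates passing quality control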;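 further: negative values mostly come from compounds that fluoresce themselves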
FAM quench SP: counter-screen for GRK2 binding hits: quenchers of fluorescent RNA aptamer. shares compounds with GRK2 aptamer HTS. carboxyfluorescein RNA aptamer beads, flow cytometry quenching; hits give low values. fluorescence response vs DMSO, % at 10 µM. 360 tested, under 10 active. AID 588494;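 active means response vs DMSO under 50%, meaning signal dropped by over half, treated as fluorescence quencher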;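 further: labelled aptamer on streptavidin beads without GRK2 as a quench counter-screen; 100% = bead fluorescence of DMSO wells and lower means quenching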
* marks the source's active call; other numbers are inactive results; i = inactive; · = not tested or not shown.

SMILES	TLR4-MyD88 BLA	TLR9-MyD88 block	GRK2 aptamer HTS	TMEM16A act	ANO1 block	NOD2 RIPK2 PPI	GRK2 inh confirm	FAM quench CP1	others
COc1ccc(NC(=O)c2ccc(-c3ccc(-c4noc(C)n4)cc3C)cc2)cc1N1CCN(C)CC1	·	0	6	i	i	1	-11	97
CCOC(=O)CN1C(=O)C2Cc3ccccc3CN2C1=S (stereo unspecified)	-9	12	0	i	i	5	·	·
COCCN1C(=O)N(c2cccc(OC)c2)C(=O)C1CC(=O)Nc1cccc(F)c1 (stereo unspecified)	·	-6	0	i	i	4	·	·
Cn1cc(CN2CCCC(C(=O)Nc3cccc(-c4cc5ccccc5[nH]4)c3)C2)cn1 (stereo unspecified)	·	0	0	i	i	13	·	·
CCC(C)(C)NC(=O)C(c1ccccc1)N(C(=O)c1csnn1)C1CC1 (stereo unspecified)	10	-3	60*	i	i	-2	-1	99
CCSc1nnc(NC(=O)CN2C(=O)NC3(CCCC3)C2=O)s1	·	1	1	i	·	-1	·	·
NC(=O)c1cccc(-c2cnc(N)c(C(=O)c3cccnc3)n2)c1	·	-6	·	i	·	-12	·	·
CC(C)(C)C(=O)Cn1ncc(N2CCOCC2)c(Cl)c1=O	·	2	0	i	i	-1	·	·
Cc1ccc(/C=C/C(=O)NCCc2c[nH]c3ccccc23)o1	6	-6	94*	i	i	6	0	101
Cc1ccc(NC(=O)Nc2ccc(Cl)c(Cl)c2)nc1	·	4	0	i	i	-7	·	·
CCN1CCN(Cc2c(O)ccc3c2O/C(=C\C=C\c2ccccc2)C3=O)CC1	4	6	8	i	i	7	·	·
Cc1c(C)c2ccc(OC(C)C(=O)NCCCN3CCOCC3)c(C)c2oc1=O (stereo unspecified)	·	9	0	i	i	-9	0	101
COc1ccccc1/C=C/C(=O)OCC(=O)N1CCc2ccccc21	·	-5	95*	i	·	2	-4	102
C=CCOc1ccc(C(=O)CC)cc1OC	-1	-5	93*	i	i	-7	4	100
CC(C)[C@H](NS(=O)(=O)c1cccc(Cl)c1)C(=O)OCC(=O)NC(=O)CN1CCCC1=O	·	-4	45*	i	·	-8	39	100
COC(=O)c1ccc(CC(=O)c2nc3ccccc3s2)cc1	-6	6	1	i	i	6	·	·
COc1ccc(NC(=O)COC(=O)C(NC(=O)c2ccc(C)cc2)C(C)C)cn1 (stereo unspecified)	·	4	2	i	·	-9	·	·
CCN(CC)S(=O)(=O)c1ccc(OC)c(NC(=O)c2ccc([N+](=O)[O-])cc2)c1	11	3	0	i	i	7	·	·
Oc1nc(Nc2ccccc2)sc1/C=C1\C=Nc2ccccc21	·	-2	45*	i	i	6	-1	98
Cc1ccc(NC(=O)CN(C)C(=O)C2CSC3(C)CCC(=O)N23)cc1 (stereo unspecified)	·	-3	·	·	·	-4	·	·
CN(C)CCCNC(=O)OC1CC2CC1[C@H]1CCCCN1C2=O (stereo partly specified)	·	·	·	·	·	-3	·	·
O=C1O[C@@H](c2ccccc2)C[C@@H](O)[C@H](O)CCCc2ccccc21	·	·	·	·	·	-2	·	·
O=[N+]([O-])c1ccc(NN=C(Oc2ccccc2)c2ccc([N+](=O)[O-])cc2)cc1	·	3	·	·	·	2	·	·
CC(=O)c1ccc(NC(=O)CCS(=O)(=O)c2ccc3c(c2)n(C)c(=O)c(=O)n3C)cc1	·	1	48*	i	i	4	36	105	GRK2 confirm 2=26;FAM quench SP=99
COCc1cc(C)nc(N/N=C/c2ccc(Cl)c(Cl)c2)c1C#N	-4	3	85*	i	i	-23	2	101
SMILES	TLR4-MyD88 BLA	TLR9-MyD88 block	GRK2 aptamer HTS	TMEM16A act	ANO1 block	NOD2 RIPK2 PPI	GRK2 inh confirm	FAM quench CP1	others
COc1ccc(CNC(=O)CSc2nc3c(c(=O)n(C)c(=O)n3C)n2C)cc1	-13	·	·	·	·	·	·	·
O=C(Cn1cc([N+](=O)[O-])cn1)N1CCc2ccccc21	3	-12	3	i	i	-17	0	99
COc1ccccc1C(=O)Nc1c(C(=O)N2CCN(C)CC2)oc2ccccc12	·	1	0	i	i	-25	·	·
CCOC(=O)Cn1cc(/C=C/[N+](=O)[O-])c2ccccc21	5	-2	0	i	i	-7	·	·
CC1(C)CC(NC(=S)Nc2ccc(S(N)(=O)=O)cc2)CC(C)(C)N1	1	-8	72*	i	i	-20	-3	104
Cc1c(NC(=O)NC(C)N2C(=O)C3C4C=CC(C4)C3C2=O)c(=O)n(-c2ccccc2)n1C (stereo unspecified)	8	-4	81*	i	i	-9	3	101
Cc1ccc(S(=O)(=O)n2nc(OC(=O)c3c(-c4ccccc4Cl)noc3C)cc2N)cc1	8	-12	2	i	i	-12	·	·
C=CCn1c[n+](CC(=O)c2ccc(Br)s2)c2ccccc21	1	·	57*	i	i	-7	-4	103
COc1ccc(Cl)cc1C(=O)Nc1cccc(-c2ccc3nncn3n2)c1	1	1	60*	i	i	-17	17	96
Cc1cc2ccccc2n1CCNC(=O)C1CCCC1	-1	-3	99*	i	i	-9	-1	100	GRK2 confirm 2=-1;FAM quench SP=99

Screens: PubChem, several laboratories
